This is an account of results in PubChem BioAssay AID463173 (ICCB-Longwood Screening Facility, Harvard Medical School, 2010).

Screen size: about 52,000 compounds; about 4,300 (8.3%) were called active. No stated cut-off is given here; in the data, active means survival mostly below about 52% (no sharp cut-off); inactive means mostly above about 56%. For the sample, actives were picked, then their nearest neighbours and some compounds at random.

This assay has as its system DeltatarO mutant. The experiment in a line: growth inhibition of S. aureus wild type versus tarO mutant, primary screen, teichoic acid synthesis inhibitors, RN4220, OD600 (AID 463173). The following applies: OD600, 18 h, stronger effect = lower value, screened at 18.75 µg/mL (by protocol).
In the case of `COc1ccc(N2CCN(CC(O)COc3ccc(C(C)(C)C)cc3)CC2)cc1` (configuration not stated), the survival is 84% (inactive). `O=[N+]([O-])c1ccc(C(c2sc3nc(-c4ccco4)nn3c2O)N2CCN(c3cccc(Cl)c3)CC2)cc1` (configuration not stated): the survival was 47% (active).

For `CCc1ccc(CNC(=O)C2CCN(c3nnc(-n4c(C)ccc4C)s3)CC2)cc1`, the survival was 86% (inactive). For the molecule `COc1cc(OC)c(NC(=O)Nc2sc3nc4n(c(=O)c3c2C)CCC(C)CC4)cc1Cl` (configuration not stated), the survival was 85% (inactive). Turning to `Cc1ccc(NC(=O)CCn2c(=O)c3cccn3c3ccccc32)cc1Cl`, the survival was 45% (active). Take `Cc1cc(C(=O)OC(C)C)ccc1-c1ccc(C=C(C#N)C#N)o1`: the survival was 104% (inactive). `Cc1cc(C)c(NC(=O)CN2C(=O)c3cccnc3Sc3ccccc32)c(C)c1`: the survival was 83% (inactive). Take `O=C(CSc1nc2ccccc2n1Cc1cccc(F)c1)N1CCN(c2ccc(F)cc2)CC1`: the survival is 64% (inactive). As to `Cc1cccc(NC(=O)c2ccc(-c3ccccc3)s2)c1`, the survival was 82% (inactive). Turning to `CCOc1ccc(C2=NC(c3cccs3)=Nc3ccc(C(C)C)cc3N2)cc1`, the survival was 58% (inactive). For `O=C(Cn1c(=O)nc(-c2ccccc2)c2ccccc21)NCCc1ccc(Cl)cc1`, the survival is 70% (inactive). `COc1ccc(C(=O)Nc2ccc3nc4n(c(=O)c3c2)CCCCC4)cc1OC`: the survival is 91% (inactive).

As for `CC1CCN(S(=O)(=O)c2ccc3c(c2)N(CC(=O)NCCCN2CCCC(C)C2)C(=O)CS3)CC1` (configuration not stated), the survival was 75% (inactive).

Consider `COc1ccc(Br)c2c1-c1nc(NC(=O)c3cccc(C)c3)sc1C2`, for which the survival was 44% (inactive).

With `CCCn1c(NCc2ccccc2C)nc2ccccc21`, the survival is 108% (inactive).

`Cc1cccc(CC(=O)NCCc2csc(-c3ccc(C(F)(F)F)cc3)n2)c1`: the survival is 101% (inactive). `O=C(Nc1ccc(Cl)cc1)c1cc2c(Cl)nc3ccccc3c2s1`: the survival is 94% (inactive). The figure for `Cc1nn(CCCC(=O)NCc2ccc(F)cc2)c(=O)c2c1sc1ccccc12` is 85% (inactive). Take `Cc1ccc(Cn2c(=O)n(-c3ccc(C)c(C)c3)c(=O)c3c(C)c(C)sc32)cc1`: the survival was 71% (inactive). As to `Cc1ccc(S(=O)(=O)NCCSc2nnnn2-c2ccc(Cl)c(C(=O)O)c2)cc1`, the survival was 138% (inactive). With `Cc1cccc(Cc2c(C)nc3nc(SCC(=O)NC4CCCCC4)nn3c2C)c1`, the survival was 40% (active).

Turning to `Cc1nnc2c3ccccc3nc(Nc3cccc(O)c3)n12`, the survival was 101% (inactive). Consider `Cc1ccc(CC(=O)N(Cc2nc(-c3ccc(C)cc3)no2)C(C)C)cc1`, for which the survival was -4% (active). For the molecule `CCOC(=O)c1c(NC(=O)CSc2cn(CCNC(=O)c3ccccc3OC)c3ccccc23)sc2c1CCC2`, the survival is 141% (inactive).

For the molecule `CCS(=O)(=O)N1CCCc2cc(C(=O)Nc3cccc(C(C)=O)c3)ccc21`, the survival was 89% (inactive). Consider `COc1ccc(-c2cn3c(c2C)-c2ccc(C)n2CC3)cc1`, for which the survival was 91% (inactive). For the molecule `CC(=O)Nc1ccc(NC(=O)CCSCCc2ccccn2)cc1`, the survival was 135% (inactive). On to `Cc1cccc(CN2CCC(CNC(=O)Cn3ncc4c([nH]c5ccc(C)cc54)c3=O)CC2)c1`, for which the survival was 120% (inactive). As for `CCCS(=O)(=O)NCCc1sc2nc(-c3ccc(Cl)cc3)nn2c1C`, the survival was 70% (inactive). Consider `Fc1cc(Br)ccc1Nc1c2c(nc3nc(-c4cccs4)nn13)CCCC2`, for which the survival was 8% (active). For `Cc1ccc(S(=O)(=O)c2cn(C)c3cc(N4CCN(c5ccccc5)CC4)c(F)cc3c2=O)cc1`, the survival was 95% (inactive). As to `Oc1ccccc1-c1nc(/C=C/c2ccccc2)nn1-c1ccccc1`, the survival was 7% (active). With `Cc1cccc(Nc2c(-c3cccs3)nc3nc(C)cc(C)n23)c1`, the survival was 151% (inactive). On to `Cc1ccc(-n2nc3ccc(NC(=O)c4oc5ccccc5c4C)cc3n2)cc1`, for which the survival is 31% (active). On to `COc1ccc(NC(=O)C(NC(=O)/C=C\c2ccc3c(c2)OCO3)c2ccc(OC)cc2)cc1` (configuration not stated), for which the survival was 61% (inactive). For the molecule `CCc1ccc(CN(Cc2ccco2)C(=O)c2ccccc2Cl)cc1`, the survival is 46% (active). With `N#Cc1c(NC(=O)C2CC(=O)NN2Cc2ccccc2)sc2c1CCCC2` (configuration not stated), the survival is 82% (inactive). For `CCn1cc(C(=O)NCc2ccc(Cl)cc2)c(=O)c2cc(S(=O)(=O)N3CCc4ccccc4C3)ccc21`, the survival was 64% (inactive). On to `CN(C)c1ccc(CNS(=O)(=O)c2ccc3[nH]c4c(c3c2)CCCCC4)cc1`, for which the survival is 84% (inactive).

For the molecule `C=CCc1c(C)[nH]c2c(OC)cccc2c1=S`, the survival is 82% (inactive). As for `O=C(O)c1ccc(/C=N/n2cnnc2)cc1`, the survival was 111% (inactive).

For the molecule `COc1cc(-c2noc(-c3ccc(NCCc4ccccc4)c([N+](=O)[O-])c3)n2)cc(OC)c1OC`, the survival was 66% (inactive).

As for `COc1ccc(-c2nc3ccccc3o2)cc1NC(=O)c1cccc2c(Cl)cccc12`, the survival is 52% (inactive). Consider `CCc1ccc(OCC(=O)Nc2ccc3oc(-c4ccc(OC)cc4)nc3c2)cc1`, for which the survival is 62% (inactive).

For the molecule `CCCSc1ncc(Cl)c(C(=O)N2CCN(c3cccc(Cl)c3)CC2)n1`, the survival was 40% (active). Take `O=C(O)C1C(c2ccccc2)C(C(=O)N2CCCCC2)C1c1ccccc1` (configuration not stated): the survival was 101% (inactive).

Consider `CCOc1ccc(NC(=O)CNS(=O)(=O)c2ccc(Br)s2)cc1`, for which the survival is 49% (inactive). Regarding `COc1ccc(CCn2c3c(c(=O)[nH]c2=O)C(NC(=O)c2ccccc2F)(C(F)(F)F)C(=O)N3)cc1OC` (configuration not stated), the survival was 60% (inactive). In the case of `COc1ccc(C2C=C(c3ccc(Cl)cc3)Nc3nc(NC(=O)CCC(=O)O)nn32)cc1` (configuration not stated), the survival is 74% (inactive). With `CCCN(CCC)c1cc(C)nc2nc(-c3ccc(Cl)cc3)nn12`, the survival is 52% (inactive). `CC(=O)N1CCc2c(sc3c2c(=O)n(-c2ccccc2)c(=O)n3CC(=O)Nc2ccccc2)C1`: the survival was 91% (inactive). With `COc1ccc(OC)c(CNC(=O)CSc2c3c(nc4cc(Cl)ccc24)CCCC3)c1`, the survival is 68% (inactive). With `CCCc1cc(=O)[nH]c(Nc2cc(Cl)cc(Cl)c2)n1`, the survival was 6% (active). Regarding `CCC1CN(S(=O)(=O)c2cc(-c3cc(C)no3)ccc2OC)c2cc(C)ccc2O1` (configuration not stated), the survival is 109% (inactive). For `Cc1ccc(CNC(=O)c2c[nH]n3c(=O)c(Cc4ccc(F)cc4Cl)c(C)nc23)cc1`, the survival was -13% (active). Regarding `COc1ccc(Cn2c(SCC(=O)Nc3ccc(OC)cc3)nc3ccccc32)cc1`, the survival was 88% (inactive). The figure for `Cc1cc(-c2nc3ncccc3o2)ccc1NC(=O)COc1cc(C)c(Cl)c(C)c1` is 65% (inactive); for `CCOc1cccc(C2c3[nH]c4ccccc4c3CCN2C(=O)CCC2CCCC2)c1` (configuration not stated) it is 78% (inactive). In the case of `COc1ccc(OC)c(CNC(=O)Cn2ncc3c([nH]c4ccc(C)cc43)c2=O)c1`, the survival was 92% (inactive). The same measure for `CCCOc1ccc(-c2nc(N3CCCCC3)c3ccccc3n2)cc1`: -2% (active). On to `Fc1ccc(N2CCN(c3ncnc4onc(-c5ccc(Cl)cc5)c34)CC2)cc1`, for which the survival is 65% (inactive). Turning to `CCCc1cc(C(=O)Nc2c(C)nn(Cc3ccc(Cl)c(Cl)c3)c2C)no1`, the survival is 56% (inactive).
